Measured values: ChEMBL document CHEMBL3988442, “University of Dundee, Small-Polar-MMV Screening Library” (2021)
For some of these results: Entries with a potency or affinity are not part of this list.

Experiments:
Parameters in all cases: scale not given: direction of the effect not stated beside the values
[1] = target: Protein translocase subunit SecA (Escherichia coli (strain K12)) (UniProt P10408); assay: Assay to Identify E. coli SecA ATPase Inhibitors; type: functional; details: 30 µM
[2] = target: T1, Ubiquitin-activating enzyme e1, putative (Leishmania donovani (strain BPK282A1)) (UniProt E9BSI1); assay: Leishmania donovani Ubiquitin Activating Enzyme (LdE1); type: functional; details: 30 µM
T1 sequence (whole entry): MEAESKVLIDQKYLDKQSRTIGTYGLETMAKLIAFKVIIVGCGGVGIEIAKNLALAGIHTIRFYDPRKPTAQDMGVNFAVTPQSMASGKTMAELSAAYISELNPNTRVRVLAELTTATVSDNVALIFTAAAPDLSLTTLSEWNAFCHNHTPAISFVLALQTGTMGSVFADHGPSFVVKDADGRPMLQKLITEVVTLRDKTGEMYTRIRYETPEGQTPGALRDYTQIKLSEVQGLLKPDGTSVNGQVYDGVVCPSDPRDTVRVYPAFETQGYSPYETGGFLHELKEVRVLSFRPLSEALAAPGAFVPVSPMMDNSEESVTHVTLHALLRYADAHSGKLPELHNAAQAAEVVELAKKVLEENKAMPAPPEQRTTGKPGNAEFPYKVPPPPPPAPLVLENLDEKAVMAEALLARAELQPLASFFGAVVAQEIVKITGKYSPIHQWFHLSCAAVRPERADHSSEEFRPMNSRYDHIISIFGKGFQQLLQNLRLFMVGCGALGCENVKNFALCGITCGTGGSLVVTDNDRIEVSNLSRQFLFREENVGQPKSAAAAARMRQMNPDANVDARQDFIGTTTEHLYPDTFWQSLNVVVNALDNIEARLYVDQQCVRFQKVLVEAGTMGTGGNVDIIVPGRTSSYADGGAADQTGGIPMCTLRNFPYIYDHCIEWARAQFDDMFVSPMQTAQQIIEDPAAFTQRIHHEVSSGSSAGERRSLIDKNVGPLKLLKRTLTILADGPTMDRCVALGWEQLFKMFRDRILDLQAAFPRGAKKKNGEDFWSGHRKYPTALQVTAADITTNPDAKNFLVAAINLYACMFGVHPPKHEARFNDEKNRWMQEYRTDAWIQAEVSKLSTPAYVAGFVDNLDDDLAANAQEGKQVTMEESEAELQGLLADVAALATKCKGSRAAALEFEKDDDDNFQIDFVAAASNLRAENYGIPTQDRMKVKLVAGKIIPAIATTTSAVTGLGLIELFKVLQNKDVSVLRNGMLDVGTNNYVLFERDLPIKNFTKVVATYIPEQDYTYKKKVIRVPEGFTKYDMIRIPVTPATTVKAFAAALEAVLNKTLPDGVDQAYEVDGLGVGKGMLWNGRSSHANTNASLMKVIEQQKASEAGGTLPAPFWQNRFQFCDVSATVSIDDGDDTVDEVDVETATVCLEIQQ

[3] = target: Sialic acid-binding Ig-like lectin 9 (Homo sapiens) (UniProt Q9Y336); assay: Hs-Siglec9 ALPHAscreen SOP 20170721; details: 10 µM
Trypanosoma cruzi = assay: Trypanosoma cruzi phosphomannomutase and mannose-1-phosphate guanylyltransferase assay; type: functional; details: 10 µM
[4] = target: T2, Arginase-2, mitochondrial (Homo sapiens) (UniProt P78540); assay: in vitro enzyme assay to detect the production of urea directly proportional to the activity of Arginase II; type: functional; details: 33.3 µM; further: in the data most compounds retested in dose-response had high values
T2 sequence (whole entry): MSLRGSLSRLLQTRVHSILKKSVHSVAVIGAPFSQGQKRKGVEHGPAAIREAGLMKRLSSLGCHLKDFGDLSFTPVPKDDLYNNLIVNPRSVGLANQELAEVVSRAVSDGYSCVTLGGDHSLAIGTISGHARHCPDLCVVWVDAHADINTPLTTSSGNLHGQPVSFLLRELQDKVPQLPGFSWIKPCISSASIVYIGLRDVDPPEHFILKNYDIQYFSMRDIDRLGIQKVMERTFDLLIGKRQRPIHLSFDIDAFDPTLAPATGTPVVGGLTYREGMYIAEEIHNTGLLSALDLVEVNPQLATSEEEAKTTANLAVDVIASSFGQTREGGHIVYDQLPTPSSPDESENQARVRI

[5] = target: T3, Proteasome subunit beta (Trypanosoma cruzi) (UniProt O96673); assay: Trypanosoma cruzi proteasome chymotrypsin-like activity (TcProtChymo) assay.; further: in the data most compounds retested in dose-response had high values; type: functional; details: 9.37 µM
T3 sequence (whole entry): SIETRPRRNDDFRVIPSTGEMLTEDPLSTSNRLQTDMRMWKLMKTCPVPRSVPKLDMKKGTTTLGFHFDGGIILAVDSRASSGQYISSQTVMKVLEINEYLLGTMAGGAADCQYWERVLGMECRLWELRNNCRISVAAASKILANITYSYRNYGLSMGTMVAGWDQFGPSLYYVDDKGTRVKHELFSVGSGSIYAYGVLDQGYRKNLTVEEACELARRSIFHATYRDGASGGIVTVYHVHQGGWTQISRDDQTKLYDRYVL

Homo sapiens = species: Homo sapiens; assay: To identify inhibition of the IFN signalling (Jak-Stat) pathway via expression of an eGFP reporter gene under the control of an IFN-stimulated response element (ISRE) containing MxA promoter.; type: functional; details: 30 µM
[6] = target: T4, Tyrosyl-tRNA synthetase, putative (Trypanosoma cruzi (strain CL Brener)) (UniProt Q4DSP6); assay: Trypanosoma cruzi tyrosyl tRNA synthetase (TcYRS) _High Tyrosine SOP; type: functional; details: 30 µM; further: in the data most compounds retested in dose-response had high values
T4 sequence (whole entry): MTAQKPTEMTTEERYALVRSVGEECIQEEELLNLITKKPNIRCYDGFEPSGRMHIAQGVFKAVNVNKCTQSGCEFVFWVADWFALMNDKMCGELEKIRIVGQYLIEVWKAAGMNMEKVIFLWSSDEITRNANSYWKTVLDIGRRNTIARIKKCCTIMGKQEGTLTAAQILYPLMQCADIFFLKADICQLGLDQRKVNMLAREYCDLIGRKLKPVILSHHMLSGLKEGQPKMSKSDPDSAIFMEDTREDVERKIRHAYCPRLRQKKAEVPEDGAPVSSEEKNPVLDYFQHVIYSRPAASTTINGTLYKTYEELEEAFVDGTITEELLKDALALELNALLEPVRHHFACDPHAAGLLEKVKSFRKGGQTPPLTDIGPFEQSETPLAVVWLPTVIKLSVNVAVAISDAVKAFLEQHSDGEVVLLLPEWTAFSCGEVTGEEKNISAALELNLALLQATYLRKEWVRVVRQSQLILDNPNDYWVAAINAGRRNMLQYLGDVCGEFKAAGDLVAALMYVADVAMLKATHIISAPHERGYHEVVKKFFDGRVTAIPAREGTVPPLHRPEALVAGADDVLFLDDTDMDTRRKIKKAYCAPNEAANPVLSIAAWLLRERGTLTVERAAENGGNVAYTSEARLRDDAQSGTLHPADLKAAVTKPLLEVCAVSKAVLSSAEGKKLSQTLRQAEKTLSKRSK

[7] = target: T4, Tyrosyl-tRNA synthetase, putative (Trypanosoma cruzi (strain CL Brener)); assay: Trypanosoma cruzi tyrosyl tRNA synthetase (TcYRS) SOP; type: functional; details: 30 µM
[8] = target: Chromo domain-containing protein 1 (Saccharomyces cerevisiae (strain ATCC 204508 / S288c) (Baker's yeast)) (UniProt P32657); assay: ScCHD-1 Enzyme Inhibition Assay; type: functional; details: 30 µM; further: in the data most compounds retested in dose-response had high values
Chain of Chromo domain-containing protein 1 (Saccharomyces cerevisiae (strain ATCC 204508 / S288c) (Baker's yeast)) (P32657 whole entry, the tested form may be a part): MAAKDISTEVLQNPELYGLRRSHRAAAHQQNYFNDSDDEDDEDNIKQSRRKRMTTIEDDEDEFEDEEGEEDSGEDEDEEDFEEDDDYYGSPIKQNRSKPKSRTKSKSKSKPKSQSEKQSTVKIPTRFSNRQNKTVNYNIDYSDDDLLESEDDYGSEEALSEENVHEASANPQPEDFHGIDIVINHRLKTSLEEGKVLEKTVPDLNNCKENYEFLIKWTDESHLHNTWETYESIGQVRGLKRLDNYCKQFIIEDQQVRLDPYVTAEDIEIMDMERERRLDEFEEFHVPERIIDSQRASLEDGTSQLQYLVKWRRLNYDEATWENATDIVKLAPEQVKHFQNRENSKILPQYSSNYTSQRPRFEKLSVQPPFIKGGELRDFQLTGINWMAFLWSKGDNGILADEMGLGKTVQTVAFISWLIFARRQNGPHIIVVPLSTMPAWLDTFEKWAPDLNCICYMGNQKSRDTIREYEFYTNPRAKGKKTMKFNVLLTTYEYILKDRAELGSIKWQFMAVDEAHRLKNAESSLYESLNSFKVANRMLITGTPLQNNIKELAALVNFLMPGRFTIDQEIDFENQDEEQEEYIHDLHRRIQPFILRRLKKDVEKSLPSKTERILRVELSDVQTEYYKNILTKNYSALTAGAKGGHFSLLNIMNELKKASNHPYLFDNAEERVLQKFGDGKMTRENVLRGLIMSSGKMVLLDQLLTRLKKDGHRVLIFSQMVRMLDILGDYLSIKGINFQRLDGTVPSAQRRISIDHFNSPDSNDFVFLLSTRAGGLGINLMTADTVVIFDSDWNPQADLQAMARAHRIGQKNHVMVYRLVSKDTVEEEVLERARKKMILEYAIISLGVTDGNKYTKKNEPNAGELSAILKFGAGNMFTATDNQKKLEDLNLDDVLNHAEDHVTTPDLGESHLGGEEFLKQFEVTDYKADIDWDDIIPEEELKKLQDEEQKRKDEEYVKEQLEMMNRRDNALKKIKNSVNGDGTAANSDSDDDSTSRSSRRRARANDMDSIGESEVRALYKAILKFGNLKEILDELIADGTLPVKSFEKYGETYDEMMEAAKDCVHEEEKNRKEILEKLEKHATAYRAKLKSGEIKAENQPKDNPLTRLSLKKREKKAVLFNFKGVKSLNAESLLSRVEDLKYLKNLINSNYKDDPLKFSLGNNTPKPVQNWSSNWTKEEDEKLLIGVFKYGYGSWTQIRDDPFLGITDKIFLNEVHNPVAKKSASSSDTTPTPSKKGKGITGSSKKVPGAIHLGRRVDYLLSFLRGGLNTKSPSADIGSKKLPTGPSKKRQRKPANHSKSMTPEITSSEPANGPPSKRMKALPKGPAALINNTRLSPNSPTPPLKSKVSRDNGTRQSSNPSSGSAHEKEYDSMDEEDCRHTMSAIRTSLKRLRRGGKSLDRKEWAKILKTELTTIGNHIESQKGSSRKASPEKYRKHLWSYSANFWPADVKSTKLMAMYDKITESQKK

Chain of Sialic acid-binding Ig-like lectin 9 (Homo sapiens) (Q9Y336 whole entry): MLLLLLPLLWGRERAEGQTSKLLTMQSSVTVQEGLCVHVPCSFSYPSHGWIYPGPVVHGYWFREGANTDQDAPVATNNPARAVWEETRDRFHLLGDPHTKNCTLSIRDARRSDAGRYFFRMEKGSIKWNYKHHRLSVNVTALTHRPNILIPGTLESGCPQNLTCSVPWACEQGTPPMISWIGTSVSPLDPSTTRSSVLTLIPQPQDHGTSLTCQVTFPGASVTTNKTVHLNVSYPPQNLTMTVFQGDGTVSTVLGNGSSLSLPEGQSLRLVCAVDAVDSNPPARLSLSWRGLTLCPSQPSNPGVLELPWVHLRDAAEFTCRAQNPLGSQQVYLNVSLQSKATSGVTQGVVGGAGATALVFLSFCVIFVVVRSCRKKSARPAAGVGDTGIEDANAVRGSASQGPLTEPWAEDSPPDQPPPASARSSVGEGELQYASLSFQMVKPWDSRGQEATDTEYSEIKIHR
Chain of Protein translocase subunit SecA (Escherichia coli (strain K12)) (P10408 whole entry): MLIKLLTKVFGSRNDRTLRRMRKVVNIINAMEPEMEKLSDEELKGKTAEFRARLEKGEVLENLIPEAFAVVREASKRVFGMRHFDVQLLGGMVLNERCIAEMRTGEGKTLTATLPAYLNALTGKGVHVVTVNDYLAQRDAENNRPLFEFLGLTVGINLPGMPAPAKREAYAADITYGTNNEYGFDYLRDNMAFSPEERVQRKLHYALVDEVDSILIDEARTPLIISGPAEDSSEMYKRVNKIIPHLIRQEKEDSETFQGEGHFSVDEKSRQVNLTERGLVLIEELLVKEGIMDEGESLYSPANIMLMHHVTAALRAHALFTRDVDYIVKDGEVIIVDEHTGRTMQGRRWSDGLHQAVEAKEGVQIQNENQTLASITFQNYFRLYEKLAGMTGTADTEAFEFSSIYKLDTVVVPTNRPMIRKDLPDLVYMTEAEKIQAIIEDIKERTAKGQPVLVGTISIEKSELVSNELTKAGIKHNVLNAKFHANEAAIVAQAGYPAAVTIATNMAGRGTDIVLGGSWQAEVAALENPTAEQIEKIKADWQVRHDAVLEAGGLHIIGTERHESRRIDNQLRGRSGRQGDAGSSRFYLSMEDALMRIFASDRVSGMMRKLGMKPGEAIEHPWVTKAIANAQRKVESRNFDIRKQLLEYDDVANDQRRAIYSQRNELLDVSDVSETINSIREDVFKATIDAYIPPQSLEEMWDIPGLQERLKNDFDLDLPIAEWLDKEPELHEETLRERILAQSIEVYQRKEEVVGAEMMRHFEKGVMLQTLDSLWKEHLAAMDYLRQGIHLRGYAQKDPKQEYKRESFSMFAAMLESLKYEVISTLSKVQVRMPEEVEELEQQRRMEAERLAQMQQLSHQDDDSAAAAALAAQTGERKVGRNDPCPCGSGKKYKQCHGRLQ

Row | SMILES | Percent Effect [1] [%] | Percent Effect [2] [%] | Percent Effect [3] [%] | Percent Effect (Trypanosoma cruzi) [%] | Percent Effect [4] [%] | Percent Effect [5] [%] | Percent Effect (Homo sapiens) [%] | Percent Effect [6] [%] | Percent Effect [7] [%] | Percent Effect [8] [%]
1 | CCc1nc(C)ncc1C(=O)N1CCCC(n2nc(C)nc2C)C1 (stereo not given) | -0.229 | -53.9 | -2.48 | 8.92 | -3.69 | 0.0853 | -15.3 | -3.35 | 6.02 | -2.45
2 | NC(=O)C1(CCCc2cccnc2)CCCN(c2ncccn2)C1 (stereo not given) | -2.51 | 4 | 3.57 | -3.16 | 0.885 | 3.61 | 8.71 | 4.23 | 5 | -13
3 | CN(C)C(=O)N1C[C@H]2CCC[C@@]2(COc2ccccn2)C1 | -6.8 | 6.49 | -3.98 | -4.58 | -6.07 | 10.9 | 6.85 | -0.526 | 5.13 | -2.37
4 | CCOCCN1CCCC(c2cc(C(N)=O)[nH]n2)C1 (stereo not given) | -1.61 | 0 | 5.24 | -4.22 | 3.99 | 8.06 | 13.9 | 3.68 | 7.69 | -5.54
5 | Cn1cc(C(=O)N2CCC(Cc3nccs3)CC2)cn1 | 0.12 | 6.67 | -7.82 | -4.54 | -1.33 | 6.73 | 15 | 4.23 | 0 | -28.5
6 | CC(C)(C)c1n[nH]c(C2CN(C(=O)c3ccsc3)CCO2)n1 (stereo not given) | -1.88 | 7.69 | 5.72 | 0.657 | 0.82 | 3.33 | -15.3 | 2.39 | 13.2 | 2.07
7 | c1cc(-c2nc(CN3CCn4c(nnc4C4CC4)C3)cs2)cs1 | 0.225 | -23.1 | -7.08 | 3.47 | -1.64 | 5.55 | 21.9 | 2.39 | 8.43 | 5.73
8 | COc1cccc(-n2nnc(C(=O)N3CCN(C)CC3C)c2C)c1 (stereo not given) | 1.69 | 25.6 | -23.9 | 6.1 | -2.46 | 13.4 | 27.9 | 3.35 | 22.9 | 12.3
9 | O=C(NCc1cc(O)ncn1)C1COc2ccccc2C1 (stereo not given) | -3.59 | 10.8 | 17.9 | 3.59 | 12.9 | 13 | 9.77 | 5.85 | 17.1 | -2.86
10 | CCc1[nH]ncc1C(=O)N1CCCC(n2ccnc2C(C)C)C1 (stereo not given) | -3.48 | 13.3 | 5.91 | 0 | 0.887 | 0.763 | 25.5 | 3.68 | 10.3 | -5.4
